Screens from PubChem BioAssay.
Most compounds without a hit are left out; they make up all but 19% or so of the library.
VP16 counter = Gal4-VP16 reporter inhibition counter-screen. Potency, µM (titrated, usually from 53.6 µM), for inactives: at the highest dose activity, negative = inhibition, actives largely listed as inhibitors. Drosophila S2 Gal4-VP16 UAS-luciferase, luminescence, 20 h. actives 3.5% (n = 310,000);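 further: Gal4-VP16 expression switched on by copper sulfate through the metallothionein promoter; nearly all actives have a fitted effect of over 50% in size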
RORg inh = blocks mouse ROR gamma transcriptional activity. P51450. Drosophila S2 Gal4-RORgamma UAS-luciferase reporter, 20 h. Potency, µM (highest dose often 53.6 µM), for inactives: at the highest dose activity change, negative = inhibition, usual class: inhibitors. actives 5.4% (n = 310,000); further: nearly all actives have a fitted effect of over 60% in size
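Drosophila Schneider cells stably carrying a metallothionein-driven Gal4 DBD–ROR gamma fusion and a UAS-Photinus luciferase reporter were exposed to compound for 1 hr, then induced with copper sulfate (700 uM final) for 20 hr at ambient temperature before luminescence reading.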
TDP1 cell CPT = DT40-hTDP1 cell growth loss with CPT. chicken DT40 Tdp1-/-;hTDP1 cells + 20 nM CPT, ATP luminescence, 48 h. Potency, µM (doses to about 46.2 µM), for the others: at the highest dose activity change, negative = growth inhibition, most hits filed as inhibitors. actives 12% (n = 420,000). AID 686979; further: nearly all actives have a fitted effect of over 55% in size
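Chicken DT40 Tdp1-/- cells stably complemented with human TDP1 were seeded at 400 cells/well in medium containing 20 nM camptothecin, exposed to pin-transferred compounds, and grown at 37 °C for at least 48 hr. Viability was read as ATP luminescence.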
TDP1 block = TDP1 (human) enzyme inhibition. actives 0.28% (n = 350,000). Potency, µM (top dose mostly 130 µM), inactives show at the highest dose activity change, negative = inhibition, actives largely listed as inhibitors. Q9NUW8. recombinant TDP1, AlphaScreen DNA substrate cleavage. AID 485290; further: nearly all actives have a fitted effect of over 40% in size
Target sequence (Q9NUW8 whole entry, looked up): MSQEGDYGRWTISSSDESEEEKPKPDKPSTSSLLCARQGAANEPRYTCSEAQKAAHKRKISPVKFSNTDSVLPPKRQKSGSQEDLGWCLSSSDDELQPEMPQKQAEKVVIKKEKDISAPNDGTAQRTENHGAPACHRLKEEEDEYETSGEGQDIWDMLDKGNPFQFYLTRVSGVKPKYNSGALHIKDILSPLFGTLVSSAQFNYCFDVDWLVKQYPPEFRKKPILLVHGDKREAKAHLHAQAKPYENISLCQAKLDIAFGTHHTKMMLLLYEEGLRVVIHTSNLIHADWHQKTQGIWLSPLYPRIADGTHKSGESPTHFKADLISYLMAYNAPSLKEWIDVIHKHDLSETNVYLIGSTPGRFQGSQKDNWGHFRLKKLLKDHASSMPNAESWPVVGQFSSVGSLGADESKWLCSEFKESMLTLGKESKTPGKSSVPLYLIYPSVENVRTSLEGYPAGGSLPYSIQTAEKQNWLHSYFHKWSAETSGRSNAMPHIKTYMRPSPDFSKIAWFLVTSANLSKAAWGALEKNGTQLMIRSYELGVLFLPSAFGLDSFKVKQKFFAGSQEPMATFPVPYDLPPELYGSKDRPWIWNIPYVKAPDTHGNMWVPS
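Signal: AlphaScreen proximity between streptavidin donor and anti-FITC acceptor beads on intact substrate. Reaction: Tdp1 1 nM, substrate 15 nM final, 5 min RT after 15 min compound preincubation.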
DT40 TDP1 no CPT = qHTS for Inhibitors of human tyrosyl-DNA phosphodiesterase 1 (TDP1): qHTS in cells in absence of CPT | DT40 Tdp1-/- hTDP1 cells, no CPT, ATP luminescence, 48 h | actives 15% (n = 420,000) | Potency, µM (doses to about 46.2 µM), for inactives: at the highest dose activity change, negative = growth inhibition, usual class: inhibitors; further: nearly all actives have a fitted effect of over 55% in size
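Growth of hTDP1-complemented DT40 Tdp1-knockout cells is measured by ATP luminescence after at least 48 hr compound exposure at 37 °C, with DMSO substituting for the 20 nM CPT used in the parallel screen.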
Starred values were filed as active, the others as inactive; ? = inconclusive; / = no result given; [ ] = dose if it differs, or a comment. The call rests on the fitted dose curve; in most records, active means well fitted curve in the direction sought with a large enough effect; inconclusive means small, poorly fitted or top-dose-only effect, or another doubt; inactive means no such curve, though single readings can be large; an effect the other way counts as inactive or inconclusive. On the % scale 0 is the no-effect control and ±100 the full control effect; potency means the concentration at half of the fitted maximal effect.

SMILES	VP16 counter	RORg inh	TDP1 cell CPT	TDP1 block	DT40 TDP1 no CPT
Cc1[nH]c2ccccc2c1CN1CCc2ccccc2C1	?	11µM*	10µM*	-5%	12µM*
c1ccc(CN2CCN(c3ncnc4nc[nH]c34)CC2)cc1	-15%	9%	?	5%	?
CCOC(=O)C1CCN(Cc2ccc(Cl)c(Cl)c2)CC1	-8%	8%	-11%	-4%	-1%
CCOP(=O)(OCC)C(NC(=O)Nc1c(C)cc(C)cc1C)c1ccccc1 (stereo not given)	-7%	-3%	-1%	5%	-23%
Cc1cc(C)n2nc(SCC(=O)c3cc(C)n(-c4cc(C)on4)c3C)nc2n1	4µM*	-5%	10µM*	5%	10µM*
O=Cc1cn(CCC(=O)O)nc1-c1cc2ccccc2o1	?	12%	3%	8%	-20%
Cn1ncc2c(NCCc3ccccc3)nc(Cl)nc21	/	/	23µM*	/	21µM*
O=C(N/N=C/c1ccccn1)c1ccc(Cl)cc1	2.5µM*	1.4µM*	12µM*	3%[56.1 µM]	12µM*
CCOC(=O)N1CCC(Nc2c(Nc3cccc(CC)c3)c(=O)c2=O)CC1	-15%	20%	?	1%	18µM*
O=C(CSc1nc(-c2ccccc2)cs1)Nc1ccccc1[N+](=O)[O-]	3%	-22%	-1%	8%	-13%
CN(Cc1ccco1)C(=O)c1ccc(OC2CCN(Cc3ccccn3)CC2)cc1	-17%	0%	-9%	4%	-3%
COc1ccc(-c2ccc(C)cc2)cc1C1C2C=CCCC2(C)C(=O)N1Cc1ccccc1 (stereo not given)	-8%	?	/	7%	/
CC1(C(=O)Nc2ccc3c(c2)OCCO3)CN(S(C)(=O)=O)CC(=O)N1Cc1cccc(C(F)(F)F)c1 (stereo not given)	/	/	17%	/	-1%
CCOCCCNC(=O)C1(O)c2cc(Br)ccc2NC(=O)N1c1ccc(OCC)cc1 (stereo not given)	0%	20%	-11%	/	-1%
CSc1ccccc1NC(=O)Nc1ccc(F)c(Cl)c1	0%	38%	?	-1%	?
O=C(Nc1nnc(C2=COCCO2)o1)c1cccc(Br)c1	0.5µM*	0.35µM*	?	5%	?
OC(CON=C1c2ccccc2-c2ccccc21)CN1CCNCC1 (stereo not given)	-17%	-24%	12µM*	-12%	7.3µM*
CCOc1ccc(CCN2C(=S)N([C@@H](Cc3ccc(O)cc3)CN3CCC[C@@H]3CN3C(=S)NC[C@@H]3CC(C)C)C[C@@H]2CC(C)C)cc1	/	/	16µM*	/	21µM*
O=C(/C=C/NNC(=O)c1ccc(Cl)cc1)c1ccccc1	?	11µM*	?	2%	?
COc1ccccc1N1C(=O)CC(Sc2nccc(C)n2)C1=O (stereo not given)	?	11µM*	?	9%	-21%
O=C(c1nn2c(C(F)(F)F)cc(-c3cccs3)nc2c1Cl)N1CCCc2ccccc21	4%	-11%	16µM*	2%	12µM*
Cn1c(SCC(=O)Nc2ccccc2F)nnc1-c1cccnc1	1%	-28%	1%	5%	4%
Cc1ccccc1CN(C)C(C)C(=O)Nc1ccccc1F (stereo not given)	?	8%	?	-6%	26µM*
Cc1ccc2c(c1)C(=O)N1[C@H]3c4cc(Cl)ccc4OC[C@@H]3[C@H](c3ccccc3)[C@]1(C)C(=O)N2	/	/	?	2%	16µM*
COc1cc(CN2CCNC(=O)C2CC(=O)N(C)Cc2cccnc2)cc(OC)c1 (stereo not given)	-2%	-1%	?	-2%	?
SMILES	VP16 counter	RORg inh	TDP1 cell CPT	TDP1 block	DT40 TDP1 no CPT
CC1CCN(c2ccc(NC(=S)NC(=O)c3ccc(-c4cccc([N+](=O)[O-])c4)o3)cc2)CC1	7.1µM*	1.6µM*	11µM*	4%	10µM*
CC1CCC(NC(=O)CN2C(=O)C3CC=CCC3C2=O)CC1 (stereo not given)	/	/	-10%	-2%	5.8µM*
CC1=C(C(=O)Nc2ccccc2C)C(c2ccncc2)n2nc(SCc3ccccc3Cl)nc2N1 (stereo not given)	/	/	-4%	-3%	-8%
Oc1ccc(Cl)cc1-c1cc(-c2ccccc2)n[nH]1	4.5µM*	1.4µM*	-27%	5%	?
COc1cc(NC(=O)CSc2nc3nc(C)c(Cc4ccccc4)c(C)n3n2)cc(OC)c1	/	/	21µM*	5%	8.2µM*
Cc1nc2cccnc2n1-c1cccc(C(=O)NCCN(C)C)c1	/	/	-5%	-6%	-3%
